# Data as given in PMC4336329 (PLoS ONE, 2015).
# The campaign covered roughly 310,000 compounds. About 14,000 (4.5%) showed an effect of 50% or more. Effects have a minus sign here. What follows is part of a selection rich in strong results, with near analogues and random picks from the rest.
# Molecular target: human ether-à-go-go-related gene (hERG) potassium channel (human, UniProt Q12809)
# Experiment: primary screen, population patch clamp on CHO cells stably expressing hERG; higher = less effect of the substance
# 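Note: peak tail current of the secondary pulse compared with the same well before compound.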
# Sequence of human ether-à-go-go-related gene (hERG) potassium channel (Q12809 whole entry, looked up): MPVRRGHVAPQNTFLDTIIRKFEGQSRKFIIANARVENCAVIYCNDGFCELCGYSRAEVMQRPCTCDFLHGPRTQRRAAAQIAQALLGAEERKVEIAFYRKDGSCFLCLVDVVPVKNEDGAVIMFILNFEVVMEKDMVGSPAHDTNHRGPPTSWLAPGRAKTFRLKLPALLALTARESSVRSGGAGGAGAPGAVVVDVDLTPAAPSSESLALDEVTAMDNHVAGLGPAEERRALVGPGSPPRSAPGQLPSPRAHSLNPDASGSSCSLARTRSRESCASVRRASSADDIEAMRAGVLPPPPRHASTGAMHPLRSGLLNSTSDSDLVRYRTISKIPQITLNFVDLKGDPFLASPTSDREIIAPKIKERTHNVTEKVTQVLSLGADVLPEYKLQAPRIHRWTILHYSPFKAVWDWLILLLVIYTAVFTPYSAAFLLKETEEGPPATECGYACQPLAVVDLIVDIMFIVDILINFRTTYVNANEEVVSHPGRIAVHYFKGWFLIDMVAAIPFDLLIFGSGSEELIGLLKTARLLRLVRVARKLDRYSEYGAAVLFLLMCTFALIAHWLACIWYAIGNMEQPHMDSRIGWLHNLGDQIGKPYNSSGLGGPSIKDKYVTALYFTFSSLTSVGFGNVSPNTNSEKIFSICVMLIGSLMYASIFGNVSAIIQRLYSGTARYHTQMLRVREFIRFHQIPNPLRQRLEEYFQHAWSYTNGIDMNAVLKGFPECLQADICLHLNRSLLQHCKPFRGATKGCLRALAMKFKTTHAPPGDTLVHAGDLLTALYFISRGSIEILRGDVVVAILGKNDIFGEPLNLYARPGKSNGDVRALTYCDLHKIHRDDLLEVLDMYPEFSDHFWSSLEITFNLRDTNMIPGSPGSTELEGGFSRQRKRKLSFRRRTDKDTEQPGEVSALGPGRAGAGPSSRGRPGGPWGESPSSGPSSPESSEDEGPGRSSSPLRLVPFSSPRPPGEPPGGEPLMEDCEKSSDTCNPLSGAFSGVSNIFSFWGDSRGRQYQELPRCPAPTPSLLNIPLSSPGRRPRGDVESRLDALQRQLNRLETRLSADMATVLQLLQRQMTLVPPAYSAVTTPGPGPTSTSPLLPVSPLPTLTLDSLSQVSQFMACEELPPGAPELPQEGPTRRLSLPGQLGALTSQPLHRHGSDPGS
row,SMILES,"hERG current change (%, negative = inhibition) at 10uM [%]"
1,CN(CC(=O)NCCC1=CCCCC1)S(=O)(=O)c1ccc2c(c1)c(=O)n(C)c(=O)n2C,-64.9
2,CC(CN1CCCCC1)OC(=O)c1ccc(Cl)cc1.Cl (centres unmarked),-36.4
3,O=C1CCCC2=C1C(c1ccco1)Nc1ccc(C(=O)c3ccccc3)cc1N2 (centres unmarked),6.94
4,CCOc1ccc(-n2c(SCC(=O)Nc3nccs3)nnc2-c2ccoc2C)cc1,-56.1
5,O=C(Nc1cccc(Cl)c1)N(CCN1CCOCC1)Cc1ccccc1F,-49.6
6,CCOC(=O)N1CCN(CC(O)COc2ccc(OC)cc2C(C)(C)C)CC1.Cl (centres unmarked),-12
7,CCOc1ccc(NC(=O)CN(C)C(=O)c2ccccc2Cc2ccccc2)cc1OCC,-14
8,Cc1ccccc1CN1CCC(Oc2ccc(C(=O)N3CCCC3)cc2)CC1,-13.7
9,CC(=O)c1ccc(N2CCN(C(=O)CCc3ccccc3)CC2)cc1,-54.1
10,CC(=O)Nc1nc2ccc(S(=O)(=O)N3CCCCC3)cc2s1,11.4
11,CCc1ccc(S(=O)(=O)NC2CC(C)(C)NC(C)(C)C2)cc1,5.09
12,CC1CCN(S(=O)(=O)c2cn(CC(=O)N3CCN(c4cccc(C(F)(F)F)c4)CC3)cn2)CC1,-54
13,Cc1cc[n+](CC(=O)c2ccc(NC(=O)c3ccccc3)cc2)c2ccccc12.[Br-],7.1
14,Clc1ccc(N2CCN(Cc3ccc(Br)o3)CC2)cc1,7.93
15,CCN(CC)CCCNC(=O)c1cc2c(-c3cccc(OC)c3)nn(C)c2s1,-44.7
16,COc1cccc(NC(=O)Cc2ccc3ccccc3c2)c1,-7.16
17,S=C1SCN(Cc2cccnc2)CN1Cc1cccnc1,-20.9
18,CC(=O)N1CCC2(CC1)C/C(=N\NC(=S)Nc1ccccc1C)c1cc(O)ccc1O2,-61.1
19,COc1ccc(/C=N/NC(=O)C(=O)Nc2ccccn2)cc1OC,-27.2

row,SMILES,"hERG current change (%, negative = inhibition) at 10uM [%]"
1,O=C(O)c1nn(CC(=O)N2CCN(c3ccccc3)CC2)c(=O)c2ccccc12,8.36
2,Cc1cc(C(=O)CN2C(=O)c3ccccc3C2=O)c(C)n1C1CC1,-1.31
3,CCCOc1ccccc1N/C(=N/c1nc(C)cc(C)n1)NC(=O)COc1ccc(OC)cc1,-10
4,CCNc1nc(=S)nc(NC(C)C)[nH]1,29.6
5,O=C(NC(Cc1c[nH]c2ccccc12)C(=O)O)c1cccs1 (centres unmarked),18.6
6,O=C(c1ccco1)N1CCN(c2ccc(Cl)cc2)CC1,-40.7
7,Cc1cccc(Cn2c(N3CCN(CCO)CC3)nc3c2c(=O)[nH]c(=O)n3C)c1,-23.5
8,Cc1cc(-c2ccccc2)nc(N2CCN(c3ccccn3)CC2)n1,1.11
9,CCN(CC)C(=O)c1ccc(NC(=O)c2ccc(N3CCCC3=O)cc2)cc1,5.47
10,O=C(CSc1nnc2ccc(-c3cccnc3)nn12)Nc1ccc(F)cc1,-63
11,COc1cc(CN2CCN(C(=O)COc3ccccc3)CC2)cc(OC)c1OC,-14.1
12,Cc1cccc(NC(=O)CN(C)S(=O)(=O)c2ccc3c(c2)n(C)c(=O)c(=O)n3C)c1C,-7.72
13,CCOc1ccc(NC(=O)CSc2nc(=O)n(CCN3CCOCC3)c3c2CCCC3)cc1,-28.1
14,CCC(CC)C(=O)N1N=C(c2ccc(NS(C)(=O)=O)cc2)CC1c1ccccc1 (centres unmarked),-41.4
15,O=C(CN(C(=O)c1csnn1)c1ccc(F)cc1)NCc1ccc2c(c1)OCO2,9.12
16,Cn1nnnc1SCC(=O)Nc1ccc(S(=O)(=O)N2CCOCC2)cc1,3.21
17,COc1ccc(-n2ccnc2SCC(=O)NCc2ccc3c(c2)OCO3)cc1,-7.81
18,CN(CC(=O)Nc1cccc(F)c1)C(=O)CCCNC(=O)c1ccc(Cl)cc1,-36.7
19,CCCCCOc1ccc(CSC(=N)N)cc1[N+](=O)[O-].Cl,-56.7

row,SMILES,"hERG current change (%, negative = inhibition) at 10uM [%]"
1,Cc1ccc(NC(=O)CCSc2nnc3ccccn23)cc1,2.6
2,COc1ccc(CN2CCCC(C(=O)c3ccc(Cl)cc3)C2)c(O)c1 (centres unmarked),-67.7
3,O=c1c2[nH]c3ccc(Br)cc3c2ncn1CCCn1ccnc1,-64.4
4,CCCOc1ccc(CC(CC(=O)O)(C(=O)O)C(=O)O)cc1,13.5
5,O=C(CN1CCN(c2ncc(C(F)(F)F)cc2Cl)CC1)NC(=O)NCc1ccccc1,4.2
6,Cc1cccc(/C=C2/Sc3ccc(C(=O)NCCCN4CCOCC4)cc3NC2=O)c1,-25.3
7,O=c1[nH]c2ccc(Br)cc2c(-c2ccccc2)c1N1CCOCC1,7.5
8,Cc1c(O)ccc2c(O)c(NC(=O)c3ccc4c(c3)CCC(C)(C)O4)c(=O)oc12,6.09
9,COc1ccc(C2CC(c3ccc(C)o3)=NN2C(C)=O)cc1 (centres unmarked),7.14
10,O=C(Nc1ccc2c(c1)OCCO2)C1CCN(C(=O)c2ccccc2)CC1,5.84
11,Cc1cccc(Cn2nc(C(C)(C)C)cc2C(=O)Nc2ccc(F)cc2)c1,14.8
12,Cl.c1ccc(-c2nc(NCCCn3ccnc3)c3oc4ccccc4c3n2)cc1,-4.89
13,CN(CC(=O)NC1CC(C)(C)NC(C)(C)C1)S(=O)(=O)c1ccc(Br)cc1,-2.22
14,CC1(C)NC(=O)N(CC(=O)O)C1=O,18
15,Cc1cccc(NC(=S)N/N=C2\CC(C)(C)Oc3ccc(O)cc32)c1,8.34
16,CC1=C/C(=N\NC(=S)NCCc2ccccc2)CC(C)(C)C1,-4.83
17,Cc1ccc(-c2c(C(=O)N/N=C/c3cccs3)nnn2-c2nonc2N)cc1,29.8
18,CCOC(=O)C1=C(CN2CCN(C(=O)c3ccco3)CC2)NC(=O)NC1c1ccc(C)cc1 (centres unmarked),-63.2
